Hits are enriched below; roughly 1.7% of the tested compounds scored in any of these assays.
PTHR1 ag: qHTS for PTHR1 Agonists: Primary Screen. Parathyroid hormone/parathyroid hormone-related peptide receptor (Homo sapiens), Q03431. Potency, µM (top dose mostly 115 µM), for the others: at the top dose activation, most hits filed as activators. 0.075% of 410,000 active. AID 743266, 2014. HEK293 GP2 PTHR1 cells, GloSensor cAMP luminescence, 1 h; further: potency means the concentration at half of the fitted maximal effect; nearly all actives have a fitted effect of over 55% in size
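HEK-293-derived GP2 cells expressing PTHR1 and a GloSensor cAMP reporter, 3,000/well, plated overnight, given luciferin plus IBMX (each 0.5 mM as added) for 1 h at 37 °C, then compound for 1 h at 37 °C. Luminescence was read after 15 min at room temperature.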
GLP1R ag: qHTS of GLP-1 Receptor Agonists | HEK293 GLP-1R CRE-luciferase, luminescence, 4-6 h; cells express a hypersensitive GLP-1R form | Potency, µM (titrated, usually from 45.6 µM), for inactives: at the highest dose activation, hits mostly activators | 0.007% of 380,000 active | AID 624172, 2012; further: potency means the concentration at half of the fitted maximal effect; % of control where 0% means no effect
GLP1R inv ag: qHTS of GLP-1 Receptor Inverse Agonists (Inhibition Mode). HEK293 GLP-1R CRE-luciferase, luminescence, 24 h; GLP-1R form is constitutively active. Potency, µM (top dose mostly 38.3 µM), inactives show top-dose activity change, negative = inhibition, most hits filed as inhibitors. 1.6% of 410,000 active; further: potency means the concentration at half of the fitted maximal effect; on the % scale 0 is the no-effect control and ±100 the full control effect; nearly all actives have a fitted effect of over 55% in size
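Inverse agonism was detected as reduced cAMP-driven luciferase luminescence after 24 h compound treatment. The cells were HEK293 clones expressing constitutively active human GLP-1R with the reporter. Reporter-only and GPR119 cell lines served as counterscreen controls.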
LDHA block: qHTS assay for inhibitors of human lactate dehydrogenase; activity change, % (values are at about 110 or 230 µM); 0.15% of 480,000 active; purified LDHA, NADH/diaphorase-resazurin fluorescence; stronger effect = lower value; in the data active means activity change below about -30%; inconclusive means mostly about -25% to -30%;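 further: plate controls were DMSO wells for no effect and wells without enzyme for full effect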
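Remaining NADH was detected by diaphorase (0.133 mg/mL) converting 37 µM resazurin to fluorescent resorufin, read at 0 and 20 minutes. The preceding 5-minute room-temperature reaction used 2 nM LDHA, 0.2 mM sodium pyruvate and 0.06 mM NADH at pH 7.4.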
HEK293 tox: qHTS of GLP-1 Receptor Inverse Agonists: Cytotox Screen. HEK293 cAMP-luciferase reporter cells, luminescence, 24 h. Potency, µM (top dose mostly 38.3 µM), without a hit: top-dose activity change, negative = inhibition, most hits filed as inhibitors. 0.13% of 410,000 active. AID 624418, 2012;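 further: loss of luciferase light is scored as toxicity; potency means the concentration at half of the fitted maximal effect; on the % scale 0 is the no-effect control and ±100 the full control effect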
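Here, cytotoxicity is scored as loss of luminescence. The MLSMR collection was tested on cells seeded in medium containing 10% Nu serum, with a 24 hr compound exposure preceded by 12 hours of culture.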
mIDH1 inhibitor: qHTS for Inhibitors of mutant isocitrate dehydrogenase 1 (IDH1): qHTS; IDH1-R132H enzyme, NADPH consumption, diaphorase/resazurin fluorescence; Isocitrate dehydrogenase [NADP] cytoplasmic (Homo sapiens), O75874; 0.093% of 390,000 active; AID 602179, 2012; Potency, µM (doses to about 76.6 µM), inactives show at the highest dose activity change, negative = inhibition, most hits filed as inhibitors; further: potency means the concentration at half of the fitted maximal effect; on the % scale 0 is the no-effect control and ±100 the full control effect; nearly all actives have a fitted effect of over 65% in size
Target sequence (O75874 whole entry R132H, stated change not applied): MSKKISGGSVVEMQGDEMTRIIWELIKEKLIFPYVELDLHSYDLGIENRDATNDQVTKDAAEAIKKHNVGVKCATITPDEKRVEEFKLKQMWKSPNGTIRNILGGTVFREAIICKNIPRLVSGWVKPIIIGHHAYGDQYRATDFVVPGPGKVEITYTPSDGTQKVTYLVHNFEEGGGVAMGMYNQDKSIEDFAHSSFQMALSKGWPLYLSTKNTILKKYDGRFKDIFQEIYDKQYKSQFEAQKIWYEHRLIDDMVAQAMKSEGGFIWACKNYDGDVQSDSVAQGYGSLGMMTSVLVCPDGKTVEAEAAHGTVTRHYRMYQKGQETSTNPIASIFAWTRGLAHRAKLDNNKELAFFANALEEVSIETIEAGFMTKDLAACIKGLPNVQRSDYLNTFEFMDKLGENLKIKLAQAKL
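IDH1-R132H (0.5 ug/mL) preincubated 30 min with compound, then NADPH (0.016 mM) and alpha-KG (2 mM) added; 80 min at RT, pH 7.5. Remaining NADPH coupled via diaphorase/resazurin to fluorescence (540/590 nm); concentration-response curves normalized to no-enzyme control.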
The depositor's hits bear a star. Unless noted, the call rests on the fitted dose curve; in most records, active means well fitted curve in the direction sought with a large enough effect; inconclusive means small, poorly fitted or top-dose-only effect, or another doubt; inactive means no such curve, though single readings can be large; an effect the other way counts as inactive or inconclusive.

Screening COc1ccc(CNC(=O)C(C)N2CCN(S(=O)(=O)c3ccccc3F)CC2)cc1 (stereo unspecified) returned PTHR1 ag inactive, GLP1R ag 9%, GLP1R inv ag -5%, LDHA block 0, HEK293 tox -15% and mIDH1 inhibitor 2%.
For O=C(C1CCN(Cc2cc(Cl)ccc2O)CC1)N1CCN(Cc2ccccc2)CC1 the results were PTHR1 ag -64%, GLP1R ag -8%, GLP1R inv ag 7.1µM*, LDHA block -24, HEK293 tox -2% and mIDH1 inhibitor 4%.
Screening Cc1ccc(NC(=O)CSCC(=O)OC(C)C(=O)Nc2ccc(S(N)(=O)=O)cc2)c(C)c1 (stereo unspecified) returned PTHR1 ag inactive, GLP1R ag 11%, GLP1R inv ag 30%, LDHA block -44*, HEK293 tox 4% and mIDH1 inhibitor -9%.
`CNC(=S)NNC(=O)C(Sc1ccccc1)c1ccccc1` (stereo unspecified) gave LDHA block -32*.
Cc1noc(C)c1S(=O)(=O)N1CCCC(C(=O)N2CCC(C)CC2)C1 (stereo unspecified) was read as PTHR1 ag inactive, GLP1R ag 8%, GLP1R inv ag 8%, LDHA block -2, HEK293 tox -12% and mIDH1 inhibitor 8%.
Screening Cc1ccc(C)c(C(=O)COC(=O)c2ccccc2C)c1 returned LDHA block 5.
For COc1cc(-c2nnc(SCC3(c4ccc(Br)cc4)OCCO3)o2)cc(OC)c1OC the results were PTHR1 ag inactive, GLP1R ag 4%, GLP1R inv ag 4µM*, LDHA block -3, HEK293 tox 9% and mIDH1 inhibitor 9%.
Screening COc1cc(NC(=O)c2ccc(Cl)cc2)c(OC)cc1NC(=O)CN1CCCCC1 returned PTHR1 ag inactive, GLP1R ag 19%, GLP1R inv ag 3.5µM*, LDHA block -5, HEK293 tox inconclusive and mIDH1 inhibitor 5%.
For CC(C)Cn1c(CN2CCN(C)C(CCO)C2)nc2ccccc21 (stereo unspecified) the results were PTHR1 ag -6%, GLP1R ag 0%, GLP1R inv ag -5%, LDHA block 1, HEK293 tox -4% and mIDH1 inhibitor 4%.
For c1ccc2c(c1)OC(CCCN1CCCCC1)c1ccccc1S2 (stereo unspecified) the results were PTHR1 ag inactive, GLP1R ag 0%, GLP1R inv ag 7.9µM*, LDHA block -3, HEK293 tox -17% and mIDH1 inhibitor -6%.
`Cc1ccc(NS(=O)(=O)c2ccc3c(c2)NC(=O)CO3)cc1Cl` gave PTHR1 ag -21%, GLP1R ag -1%, GLP1R inv ag 10µM*, LDHA block 0, HEK293 tox -10% and mIDH1 inhibitor -5%.
Screening Cc1ccc(CN2CCN(Cc3c[nH]c4ccccc34)CC2)cc1 returned LDHA block 7.
`C/C(=N\NC(=S)Nc1ccc(C)cc1)c1cccc(N)c1` gave PTHR1 ag inactive, GLP1R ag 10%, GLP1R inv ag inconclusive, LDHA block 2, HEK293 tox 4.5µM* and mIDH1 inhibitor -3%.

High-throughput results as filed in PubChem.
